# Test results from the supplement of paper PMC8728848.
# This excerpt belongs to a sample that is enriched for the strongest signals.
# Key:
# Test in all cases: glycan array binding signal (z-score within array); higher = stronger binding
# Details in all cases: glycan notation: IUPAC condensed, linker removed
# [1] = target: Fuc(a1-2)Gal(b1-3)GlcNAc(b1-3)[Fuc(a1-2)Gal(b1-3)GlcNAc(b1-6)]GalNAc
# Method in brief: (§1)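 From the Consortium for Functional Glycomics database, 3228 arrays were curated, keeping only those whose protein sequence was available. Binding is given as a within-array Z-score averaged across arrays sharing a protein sequence and across linkers. Negative Z-scores can be read as non-binding.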
# [2] = target: Fuc(a1-2)Gal(b1-4)GlcNAc(b1-3)Gal(b1-4)GlcNAc
# Method in brief: as §1
# [3] = target: Fuc(a1-2)[Gal(a1-3)]Gal(b1-4)Glc
# Method in brief: as §1
# [4] = target: Fuc(a1-2)[Gal(a1-3)]Gal(b1-4)[Fuc(a1-3)]GlcNAc
# Method in brief: as §1
# [5] = target: Fuc(a1-2)[GalNAc(a1-3)]Gal(b1-3)GlcNAc(b1-6)GalNAc
# Method in brief: as §1
# [6] = target: Fuc(a1-2)[GalNAc(a1-3)]Gal(b1-4)Glc
# Method in brief: as §1
# [7] = target: Gal(a1-3)Gal(b1-4)[Fuc(a1-3)]GlcNAc
# Method in brief: as §1
# Gal(a1-4)GlcNAc = target: Gal(a1-4)GlcNAc
# Method in brief: as §1
# Gal(a1-6)Glc = target: Gal(a1-6)Glc
# Method in brief: as §1
# [8] = target: Gal(b1-3)GlcNAc(a1-6)Gal(b1-4)GlcNAc
# Method in brief: as §1
# [9] = target: Gal(b1-3)GlcNAc(b1-3)Gal(b1-3)GlcNAc
# Method in brief: as §1
# [10] = target: Gal(b1-3)GlcNAc(b1-3)Gal(b1-4)GlcNAc(b1-3)Gal(b1-4)GlcNAc(b1-2)[Gal(b1-3)GlcNAc(b1-3)Gal(b1-4)GlcNAc(b1-3)Gal(b1-4)GlcNAc(b1-6)]Man(a1-6)[Gal(b1-3)GlcNAc(b1-3)Gal(b1-4)GlcNAc(b1-3)Gal(b1-4)GlcNAc(b1-2)Man(a1-3)]Man(b1-4)GlcNAc(b1-4)[Fuc(a1-6)]GlcNAc
# Method in brief: as §1
# Gal(b1-3)GlcNAc6S = target: Gal(b1-3)GlcNAc6S
# Method in brief: as §1
# [11] = target: Gal(b1-4)GlcNAc(b1-2)[Gal(b1-4)GlcNAc(b1-6)]Man(a1-6)[Gal(b1-4)GlcNAc(b1-2)Man(a1-3)]Man(b1-4)GlcNAc(b1-4)GlcNAc
# Method in brief: as §1
# [12] = target: Gal(b1-4)GlcNAc(b1-3)Gal(b1-4)GlcNAc(b1-3)Gal(b1-4)GlcNAc(b1-2)Man(a1-3)[Gal(b1-4)GlcNAc(b1-3)Gal(b1-4)GlcNAc(b1-3)Gal(b1-4)GlcNAc(b1-2)Man(a1-6)]Man(b1-4)GlcNAc(b1-4)[Fuc(a1-6)]GlcNAc
# Method in brief: as §1
# [13] = target: Gal(b1-4)GlcNAc(b1-3)Gal(b1-4)GlcNAc(b1-3)Gal(b1-4)GlcNAc(b1-2)[Gal(b1-4)GlcNAc(b1-3)Gal(b1-4)GlcNAc(b1-3)Gal(b1-4)GlcNAc(b1-6)]Man(a1-6)[Gal(b1-4)GlcNAc(b1-3)Gal(b1-4)GlcNAc(b1-3)Gal(b1-4)GlcNAc(b1-2)Man(a1-3)]Man(b1-4)GlcNAc(b1-4)[Fuc(a1-6)]GlcNAc
# Method in brief: as §1
# [14] = target: Gal(b1-4)GlcNAc(b1-3)Gal(b1-4)GlcNAc(b1-3)Gal(b1-4)GlcNAc(b1-3)Gal(b1-4)GlcNAc(b1-2)Man(a1-3)[Gal(b1-4)GlcNAc(b1-3)Gal(b1-4)GlcNAc(b1-3)Gal(b1-4)GlcNAc(b1-3)Gal(b1-4)GlcNAc(b1-2)Man(a1-6)]Man(b1-4)GlcNAc(b1-4)GlcNAc
# Method in brief: as §1
# [15] = target: Gal(b1-4)GlcNAc(b1-3)Gal(b1-4)GlcNAc(b1-3)Gal(b1-4)GlcNAc(b1-3)Gal(b1-4)GlcNAc(b1-2)Man(a1-3)[Gal(b1-4)GlcNAc(b1-3)Gal(b1-4)GlcNAc(b1-3)Gal(b1-4)GlcNAc(b1-3)Gal(b1-4)GlcNAc(b1-2)Man(a1-6)]Man(b1-4)GlcNAc(b1-4)[Fuc(a1-6)]GlcNAc
# Method in brief: as §1
# [16] = target: Gal(b1-4)GlcNAc(b1-3)Gal(b1-4)GlcNAc(b1-3)Gal(b1-4)GlcNAc(b1-3)Gal(b1-4)GlcNAc(b1-2)[Gal(b1-4)GlcNAc(b1-3)Gal(b1-4)GlcNAc(b1-3)Gal(b1-4)GlcNAc(b1-3)Gal(b1-4)GlcNAc(b1-6)]Man(a1-6)[Gal(b1-4)GlcNAc(b1-3)Gal(b1-4)GlcNAc(b1-3)Gal(b1-4)GlcNAc(b1-3)Gal(b1-4)GlcNAc(b1-2)Man(a1-3)]Man(b1-4)GlcNAc(b1-4)[Fuc(a1-6)]GlcNAc
# Method in brief: as §1
# [17] = target: Gal(b1-4)GlcNAc(b1-3)Gal(b1-4)GlcNAc(b1-3)Gal(b1-4)GlcNAc(b1-3)Gal(b1-4)GlcNAc(b1-3)Gal(b1-4)GlcNAc(b1-2)Man(a1-3)[Gal(b1-4)GlcNAc(b1-3)Gal(b1-4)GlcNAc(b1-3)Gal(b1-4)GlcNAc(b1-3)Gal(b1-4)GlcNAc(b1-3)Gal(b1-4)GlcNAc(b1-2)Man(a1-6)]Man(b1-4)GlcNAc(b1-4)GlcNAc
# Method in brief: as §1
# [18] = target: Gal(b1-4)GlcNAc(b1-3)Gal(b1-4)GlcNAc(b1-3)Gal(b1-4)GlcNAc(b1-3)Gal(b1-4)GlcNAc(b1-3)Gal(b1-4)GlcNAc(b1-2)Man(a1-3)[Gal(b1-4)GlcNAc(b1-3)Gal(b1-4)GlcNAc(b1-3)Gal(b1-4)GlcNAc(b1-3)Gal(b1-4)GlcNAc(b1-3)Gal(b1-4)GlcNAc(b1-2)Man(a1-6)]Man(b1-4)GlcNAc(b1-4)[Fuc(a1-6)]GlcNAc
# Method in brief: as §1
# [19] = target: Gal(b1-4)GlcNAc(b1-3)Gal(b1-4)GlcNAc(b1-3)Gal(b1-4)GlcNAc(b1-3)Gal(b1-4)GlcNAc(b1-3)Gal(b1-4)GlcNAc(b1-2)[Gal(b1-4)GlcNAc(b1-3)Gal(b1-4)GlcNAc(b1-3)Gal(b1-4)GlcNAc(b1-3)Gal(b1-4)GlcNAc(b1-3)Gal(b1-4)GlcNAc(b1-6)]Man(a1-6)[Gal(b1-4)GlcNAc(b1-3)Gal(b1-4)GlcNAc(b1-3)Gal(b1-4)GlcNAc(b1-3)Gal(b1-4)GlcNAc(b1-3)Gal(b1-4)GlcNAc(b1-2)Man(a1-3)]Man(b1-4)GlcNAc(b1-4)[Fuc(a1-6)]GlcNAc
# Method in brief: as §1
# [20] = target: Gal(b1-4)GlcNAc(b1-3)Gal(b1-4)GlcNAc(b1-3)Gal(b1-4)GlcNAc(b1-3)Gal(b1-4)GlcNAc(b1-3)Gal(b1-4)GlcNAc(b1-3)Gal(b1-4)GlcNAc(b1-2)Man(a1-3)[Gal(b1-4)GlcNAc(b1-3)Gal(b1-4)GlcNAc(b1-3)Gal(b1-4)GlcNAc(b1-3)Gal(b1-4)GlcNAc(b1-3)Gal(b1-4)GlcNAc(b1-3)Gal(b1-4)GlcNAc(b1-2)Man(a1-6)]Man(b1-4)GlcNAc(b1-4)GlcNAc
# Method in brief: as §1
binder,measurement,setting,value
"Gal 3C (Homo sapiens), P17931 (protein) YGAPAGPLIVPYNLPLPGGVVPRMLITILGTVKPNANRIALDFQRGNDVAFHFNPRFNENNRRVIVCNTKLDNNWGREERQSVFPFESGKPFKIQVLVEPDHFKVAVNDAHLLQYNHRVKKLNEISKLGISGDIDLTSASYTMI",glycan array binding signal (z-score),[1],-0.212
same,glycan array binding signal (z-score),[2],1.07
same,glycan array binding signal (z-score),[3],-0.106
same,glycan array binding signal (z-score),[4],-0.196
same,glycan array binding signal (z-score),[5],-0.229
same,glycan array binding signal (z-score),[6],-0.117
same,glycan array binding signal (z-score),[7],-0.259
same,glycan array binding signal (z-score),Gal(a1-4)GlcNAc,-0.295
same,glycan array binding signal (z-score),Gal(a1-6)Glc,-0.222
same,glycan array binding signal (z-score),[8],-0.269
same,glycan array binding signal (z-score),[9],-0.068
same,glycan array binding signal (z-score),[10],1.95
same,glycan array binding signal (z-score),Gal(b1-3)GlcNAc6S,-0.277
same,glycan array binding signal (z-score),[11],-0.222
same,glycan array binding signal (z-score),[12],4.24
same,glycan array binding signal (z-score),[13],4.41
same,glycan array binding signal (z-score),[14],5.03
same,glycan array binding signal (z-score),[15],4.24
same,glycan array binding signal (z-score),[16],4.44
same,glycan array binding signal (z-score),[17],4.06
same,glycan array binding signal (z-score),[18],6.46
same,glycan array binding signal (z-score),[19],6.39
same,glycan array binding signal (z-score),[20],4.39
